Assay outcomes: PubChem BioAssay, several laboratories
Only some compounds are listed: those with a hit (about 4.1% of all), similar ones and a draw of the others.
aSyn UTR inh = 5' untranslated region of α-synuclein, MLPCN primary screen; alpha-synuclein 5'UTR reporter, inhibitor activity; inhibition, % (tested at 7.5 µM); 300,000 compounds, 0.82% hits; AID 1813; in the data active = inhibition above about 60%;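 note: H4 neuroglioblastoma cells stably carrying SNCA 5'UTR luciferase fusion; 0% = DMSO wells and 100% = positive control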
Jurkat NFkB inh = lowers PMA/ionomycin-induced NF-kB signal in Jurkat cells. inhibition, % at 4 µM. 330,000 compounds, 0.53% hits. PMA/ionomycin-induced NF-kB luciferase reporter, luminescence; in the data active = inhibition above about 50%
Mdm2-MdmX inh = disrupts the human Mdm2-MdmX interaction; O15151+Q00987; SaOS-2 split-luciferase Mdm2/MdmX complementation, luminescence; inhibition, % at 8 µM; 330,000 compounds, 3% hits;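 active = inhibition of at least 50% at 8 µM in the primary screen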
Target sequence (O15151 whole entry, looked up): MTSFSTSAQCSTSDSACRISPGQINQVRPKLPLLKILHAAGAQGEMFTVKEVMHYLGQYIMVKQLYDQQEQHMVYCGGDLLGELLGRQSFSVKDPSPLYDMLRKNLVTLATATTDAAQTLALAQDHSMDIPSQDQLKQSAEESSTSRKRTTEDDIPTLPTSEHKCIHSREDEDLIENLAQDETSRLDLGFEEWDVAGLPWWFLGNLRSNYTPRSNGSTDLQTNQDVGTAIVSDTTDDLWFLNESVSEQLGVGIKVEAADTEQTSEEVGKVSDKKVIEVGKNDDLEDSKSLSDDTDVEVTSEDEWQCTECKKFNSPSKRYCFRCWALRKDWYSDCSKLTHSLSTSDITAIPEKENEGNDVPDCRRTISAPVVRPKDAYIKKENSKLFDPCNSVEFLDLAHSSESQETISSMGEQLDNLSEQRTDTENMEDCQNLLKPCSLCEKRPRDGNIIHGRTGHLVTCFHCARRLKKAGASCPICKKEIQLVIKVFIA
Target sequence (Q00987 whole entry, looked up): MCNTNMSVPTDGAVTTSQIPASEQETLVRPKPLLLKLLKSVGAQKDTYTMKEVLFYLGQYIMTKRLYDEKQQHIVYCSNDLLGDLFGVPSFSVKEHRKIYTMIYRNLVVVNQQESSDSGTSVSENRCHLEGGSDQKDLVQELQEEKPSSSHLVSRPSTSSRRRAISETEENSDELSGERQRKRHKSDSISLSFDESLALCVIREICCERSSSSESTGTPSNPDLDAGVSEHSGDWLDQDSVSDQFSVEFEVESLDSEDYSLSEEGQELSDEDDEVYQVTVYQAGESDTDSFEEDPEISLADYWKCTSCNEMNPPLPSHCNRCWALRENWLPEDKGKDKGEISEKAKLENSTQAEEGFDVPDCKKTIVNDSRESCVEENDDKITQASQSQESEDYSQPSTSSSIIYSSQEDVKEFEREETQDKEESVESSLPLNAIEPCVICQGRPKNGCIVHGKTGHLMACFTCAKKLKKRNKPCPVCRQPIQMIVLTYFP
697 NFkB inh = inhibitors of the PMA/ionomycin-induced NF-kB reporter in 697 B cells. 697 B-cell NF-kB luciferase reporter, 16 h. inhibition, % at 4 µM. 330,000 compounds, 0.33% hits. AID 435022; in the data active = inhibition above about 35%
Gli-Sufu block = antagonists of Gli-Sufu signaling | inhibition, % at 5 µM | Sufu-KO-LIGHT fibroblasts, Gli luciferase reporter luminescence | 340,000 compounds, 0.74% hits;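 active = inhibition above about 55%, limit read from the data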;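 note: 0% = DMSO-treated cells and 100% = wells with medium but no cells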
KLF5 inh = suppresses KLF5 promoter-driven expression; DLD-1 KLF5 promoter-luciferase reporter, luminescence; inhibition, % at 5 µM; 290,000 compounds, 0.23% hits; AID 1700;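 active = inhibition above a per-plate limit of that plate's mean compound inhibition plus 3 SD, cut at about 60% in these data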;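 note: 0% = DMSO wells and 100% = LY294002 at 200 µM; higher means less KLF5 promoter-driven luciferase light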
Mdm2 MdmX conf = confirmation of human Mdm2/MdmX interaction inhibitors; shares compounds with Mdm2-MdmX inh; Mdm2-MdmX binding, luminescent assay; inhibition, % at 8 µM; 10,000 compounds, 55% hits; AID 489028; in the data active = inhibition above about 40%
FLuc counter = full-length luciferase inhibition in Mdm2/MdmX counter-screen; shares compounds with Mdm2-MdmX inh; SaOS-2 full-length luciferase counterscreen, luminescence; inhibition, % at 8 µM; 6,200 compounds, 77% hits; AID 504607;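 active = mean inhibition at 8 µM reaching about 37%, which flags the compound as non-specific, limit read from the data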;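 note: p53-null SaOS-2 cells with luciferase driven by a doxycycline-inducible promoter; compound on cells about two nights before reading with doxycycline added after day one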
The depositor's hits bear a star; ? = inconclusive; nt = no result shown.

SMILES	aSyn UTR inh	Jurkat NFkB inh	Mdm2-MdmX inh	697 NFkB inh	Gli-Sufu block	KLF5 inh	Mdm2 MdmX conf	FLuc counter
Cc1cccc(CS(=O)(=O)c2ncc(Cl)c(C(=O)NCc3ccccc3)n2)c1	64*	15	83*	-38	0	7	66*	7
CCOC(=O)c1[nH]c2ccc(OC)cc2c1NC(=S)N1CCN(C(=O)OCC)CC1	9	-2	-3	12	8	-9	nt	nt
Cc1cccc(S(=O)(=O)c2c(N)n(Cc3ccco3)c3nc4ccccc4nc23)c1	17	28	17	11	1	27	nt	nt
CCCN(CCC)CCCNC(=O)c1cc2c(=O)n(CC)c3ccccc3c2s1	-300	-18	71*	10	21	0	58*	59*
N#C/C(=N\Nc1ccc(Cl)c(Cl)c1)C(=O)C1CC1	-97	-26	58*	-156	25	-35	72*	47*
C=CCN=C1N[C@@H](c2cccc(C(F)(F)F)c2)C(C(=O)OC)=C(C)N1CC	5	2	15	-6	-4	-3	nt	nt
CC(=O)Nc1ccc(/C(C)=N/Nc2nc(Nc3cccc4ccccc34)nc(N3CCOCC3)n2)cc1	-28	-7	54*	29	40	-31	28	nt
COc1ccc(Cl)cc1NC(=O)c1nnn(CC(=O)Nc2ccc3c(c2)OCO3)c1N	1	9	93*	-15	-4	-26	53*	17
COc1ccc(NC(=O)c2cc(S(=O)(=O)N3CCc4ccccc43)cn2C)cc1	12	-4	29	-2	20	3	nt	nt
Cc1ccc(S(=O)(=O)c2ccc([N+](=O)[O-])cn2)cc1	-73	39	96*	-55	6	47	88*	52*
CN(C)C(=O)CCc1ccc2c3c([nH]c2c1)[C@]1(C)[C@@H](C(=O)N2CCOCC2)C[C@H](CC(=O)NC(C)(C)C)C(=O)N1CC3	nt	nt	-5	-2	-5	nt	nt	nt
CCN(CC)CCC=C(c1cccs1)c1cccs1	nt	nt	nt	nt	19	nt	nt	nt
C=CCc1cc(/C=C2/NC(=O)NC2=O)cc(OCC)c1O	8	-9	32	15	-2	-6	nt	nt
COc1ccc(OC)c2sc(N(CCCN(C)C)C(=O)CCS(=O)(=O)c3ccccc3)nc12	-3	21	82*	22	10	nt	77*	21
CC(C)C(NC(=O)c1ccc(Cl)c([N+](=O)[O-])c1)C(=O)NCc1ccccn1 (stereo not given)	nt	7	7	-4	2	nt	nt	nt
CCOc1ccc(NC(=O)c2cccc3ccccc23)cc1	-318	38	25	-76	nt	-17	nt	nt
CCn1c(=O)c2cc(C(=O)NCCCOC)sc2c2ccccc21	-85	14	64*	19	8	-34	49*	103*
CCN(CC(=O)NCc1cccs1)CC(=O)Nc1ccccc1C	nt	-13	-45	-11	2	nt	nt	nt
CCCC(=O)Nc1nc(C)c(-c2csc(Nc3cc(OC)ccc3OC)n2)s1	?	-6	39	-27	-9	-7	nt	nt
CC(C)NC(=O)c1c(O)c2ccccc2[nH]c1=O	-51	0	84*	11	-17	-10	83*	46*
N#Cc1nc(-c2ccc(OCc3ccc(Cl)cc3)cc2)oc1N1CCOCC1	29	-12	55*	19	-14	-24	22	nt
COc1ccc(S(=O)(=O)Nc2ccc(Cc3ccncc3)cc2)cc1OC	17	25	11	-12	15	7	nt	nt
O=C(OCn1ncc(Cl)c(Cl)c1=O)c1ccc(C(F)(F)F)cc1	-117	4	72*	-26	0	-9	74*	53*
COc1cccc(Nc2nc(NCCO)c3ccccc3n2)c1	-47	10	65*	-25	2	-22	62*	28
CN(C(=O)COC(=O)c1ccc2c(c1)OCCO2)C1CCCCC1	nt	6	2	23	1	nt	nt	nt
SMILES	aSyn UTR inh	Jurkat NFkB inh	Mdm2-MdmX inh	697 NFkB inh	Gli-Sufu block	KLF5 inh	Mdm2 MdmX conf	FLuc counter
Cc1nn(Cc2c(Cl)cccc2Cl)c(C)c1NC(=O)c1cn(-c2ccccc2)nc1-c1ccccc1	122*	25	98*	-31	36	-20	99*	37*
Cc1ccc(NC(=O)Cc2cc(C(=O)O)c3ccccc3n2)c(C)c1	0	-16	82*	-3	-1	8	59*	40*
Oc1ccc(-c2nc(-c3ccc(F)cc3)c(-c3ccncc3)[nH]2)cc1	nt	-27	79*	3	22	nt	39	75*
COc1ccc(S(=O)(=O)Nc2ccc(N3CCOCC3)cc2)cc1	-10	-7	22	3	32	-37	nt	nt
Cc1cc(C)nc(N/N=C/c2cc(C)n(CC(F)(F)F)c2C)n1	-13	7	24	16	27	-10	nt	nt
N/C(=N\OC(=O)C(c1ccccc1)c1ccccc1)c1ccccn1	-16	0	77*	-8	6	-22	28	nt
COc1cc(/C=C/C(=O)c2cccc([N+](=O)[O-])c2)cc(OC)c1OC	-62	5	52*	11	0	3	22	nt
Cc1cc(C(=O)CCl)c(C)n1CCc1ccc(Cl)cc1	27	14	93*	5	9	-6	69*	31
Cc1cc(C(=O)CSc2nnc(-c3ccc(F)cc3)o2)c(C)n1CC1COc2ccccc2O1 (stereo not given)	16	14	62*	3	8	-12	23	nt
CCC(=O)NC1=C(Cl)C(=O)C(NC(=O)CC)=C(Cl)C1=O	nt	9	58*	-15	1	1	44*	7
Cc1ccc(C(=O)N/C(=C\c2ccc(-c3ccc(Br)cc3)o2)C(=O)NCCCN(C)C)cc1	?	8	100*	2	17	-12	99*	55*
COc1ccc(-c2cc(C(=O)Nc3c(F)cc(F)cc3Br)no2)cc1	-23	-23	0	10	-6	-41	nt	nt
CS(=O)(=O)c1ncc(Cl)c(C(=O)Nc2ccc(OC(F)F)cc2)n1	-49	13	92*	-24	29	-6	100*	52*
O=C(NCCN1CCN(S(=O)(=O)c2ccc([N+](=O)[O-])cc2)CC1)C(=O)Nc1ccccc1	17	-13	71*	10	10	-17	15	nt
CCOc1ccc(N(CC(=O)N2CCC(Cc3ccccc3)CC2)S(C)(=O)=O)cc1	9	-1	-9	-15	14	3	nt	nt
Cc1ccc(C(C)C)cc1OCC(=O)Nc1nnc(C2CC2)s1	nt	-9	88*	-188	1	nt	65*	33
CN(CC(=O)Nc1ccc(Cl)c(C(F)(F)F)c1)C(=O)C1CC(=O)N(CCc2ccccc2)C1 (stereo not given)	nt	3	51*	6	8	nt	42*	61*
CC(C)OC(=O)c1cc2c(ccn2C)n1CC(=O)N(Cc1ccccc1)c1ccc(F)cc1	51	8	79*	-7	1	-9	56*	76*
CCn1c(=O)cc(SCC(=O)N2CCN(c3ccccc3F)CC2)c2ccccc21	-2	3	56*	-18	9	16	44*	86*
